# Laboratory results published in the OligoGym collection.
# Target: TNFAIP6
# Assay: pooled miR-30 sensor sort-seq; sequence = guide strand
# Settings: shRNA
# Further: reference of the scale not given here.
row,Sequence,sensor-assay potency score (higher = more potent)
1,TTGTATTTTTTCCTTGACTGGA,-0.793
2,TTCTCTGTGGTACACACCGGCT,-1.32
3,TAGTACTTGTATTTTTTCCTTG,-0.262
4,TATCTTCGTACTCATTTGGGAA,-0.842
5,TATTTCAACATAATCAGCCAAG,-1.38
6,TAAAAATTTGCTTTGGATCTGT,0.758
7,TTGAGTGTCTTCCCATAGCAAG,-1.58
8,TTCAAATTCACACACCGCCTTA,-0.588
9,TTCCAGTAGAAGTAGTACTTGT,-0.0924
10,TTATCTTCGTACTCATTTGGGA,-0.091

# Target: TNFRSF10A
# Assay: as above
# Settings: shRNA
row,Sequence,sensor-assay potency score (higher = more potent)
1,TTGAAGGTCTTGTGGACCCGGA,0.23
2,TTGATGGTTGCAGCTGAGCTAG,-1.28
3,TTAACTCCTAACACCTAAGAGG,-0.905
4,TTGATCATGAAGTTTGATGGTT,0.371
5,TTTCGTGAGGTCCAGCTGCCTC,-0.987
6,TCTAAGTAGATGAACTTTCCAG,-0.118
7,TTGCATACAAGGCATCCCCTGG,-0.804
8,TCTTCTAAGTAGATGAACTTTC,-0.791
9,TGTATTAACTCCTAACACCTAA,-0.808
10,TTCTTTGTGGACACACTCGATG,-0.86
11,AAACTTGTCAAAGAACAGCATC,-1.04

# Target: TNIP2
# Assay: as above
# Settings: shRNA
row,Sequence,sensor-assay potency score (higher = more potent)
1,TTCTTCTAGTCGCTCAGTCAGC,-0.848
2,TCCAACTGTCTGTTGAGCCGGG,-0.18
3,TTCTGACATGAAGTCATCCTTG,-0.577
4,TTGCTCGTCACTGAAGCACTGC,0.0739
5,TATTCCATAGAACAGGATGGGG,-0.938
6,TTTCTCTTCCAACTGTCTGTTG,-0.51
7,TTCAACGTGAGTCACCTTCTGT,-0.171
8,TTTTCTCTTCCAACTGTCTGTT,-0.371
9,TTTATTTTCTCTTCCAACTGTC,0.553
10,TAACAGTCGATTTTCTTCCTGC,0.411
11,TTGAATCCTACTTTGAGCCCGT,0.603
12,TTCTCTTCCAACTGTCTGTTGA,0.202

# Target: TNK1
# Assay: as above
# Settings: shRNA
row,Sequence,sensor-assay potency score (higher = more potent)
1,TTTCTGTCTCCATCTATGCTTC,-0.886
2,TAGTGCTGTCTGGCACTCCTGG,-1.01
3,TAATGCTCCAGGATGCGCCAGC,-0.794
4,TTTGAAGGTGCGACCATTCTGG,0.416
5,TCTCATAATCCATACTACCAGC,-1.03
6,TAGACTTAGGCCCAGAACGTAG,-0.86
7,TAGTGGGCAGACTAGATCCTTC,-0.841
